# Target: HLA-C*04:01
# Experiment: thermal melting temperature (Tm) of peptide-HLA complex; higher = more thermostable pHLA complex
# Description: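 Endogenous HLA-C*04:01 ligands were detected in the thermostability assays of both the C1R-A*02:01 and C1R-B*07:02 lines. Lysates were heated 10 min at 37-73 °C and pHLA immunoprecipitated with W6/32. Peptides were quantified by DIA-MS and Tm was taken from a logistic sigmoid fit.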
Sequence,thermal melting temperature (C1R-A*02:01) [°C],thermal melting temperature (C1R-B*07:02) [°C]
FLPEAPAEL,54.1,55.9
GGSFDVADRMF,53.1,53.2
SFDAHLTEL,53,52.9
LYDEAIRHF,56.5,60
YFPELIANF,45.6,45.3
FWDGKIVLV,62.5,60.7
TFDVSPKAV,41.9,48.1
TYDYAKTIL,49,46.9
DFDMTLSRF,52.8,54.5
FFDSQGQVLL,51,53.6
SYDLANRDF,58.3,57.8
HFDLSVIEL,57.1,60.5
SFEEKPVYI,56.8,55.5
FFDTNTSVL,55.5,59.4
LFDDKAVEI,57.2,57.2
FFDPSLLHL,55.4,55.8
RFEDSPSYV,54.4,52.3
VFDEAIRAVL,60.2,58.8
SFDEIHQLF,47.8,52
IYDEAISSF,58.9,62.7
VFDPIGHF,59.3,58.8
SFDETVTHF,58.6,59.8
AFDASRTSF,52.4,52.8
AFDLTEQRY,55.9,56.4

Sequence,thermal melting temperature (C1R-A*02:01) [°C],thermal melting temperature (C1R-B*07:02) [°C]
RFDSDVGEF,54.9,54.5
FNDTFVHV,49.3,48.5
VYDLLKTNL,59,58.3
VADPYVVIM,53.4,54.6
SYDHVELTF,51.3,51.9
SFDSTVRL,52.9,54.6
NYDEALRLL,54,53
VFHVQQTEM,53.8,54.5
SFDVSQKF,49,49.7
FTDEESRVF,48.1,46.7
IFDSKVTEI,55.4,54.8
ILDPHVVLL,54.8,57.6
VYDIAAKF,56.9,57.6
FYPPDPAQL,49.5,51.5
AYDDKIYYF,56.1,55.7
VWDVIGRSL,53.5,51.9
NYDFGPIHM,54.2,55.8
HFDDFVTNL,58.7,58
MLDPLEVHL,47.2,52.5
KADGVPVYL,56.5,57.1
TFDASRTTF,53.4,53.5
QLDPLVVEL,50,46.9
AFDVHLNAF,55.5,55.9
